# Shown are actives, neighbours in structure and some others; about 9% of the full set was active somewhere.
# IMPase cell inh – cell-permeable inhibitors of inositol monophosphatase (IMPase) | CHO-M1 cells, IP1 accumulation, HTRF TR-FRET ratio | P97697 | inhibition (IP1 accumulation), % at 46.1 µM | AID 901 | 120,000 tested, under 10 active; active = well fitted curve in the direction sought with a large enough effect in the signal ratio, not every such curve was filed as active; inconclusive = small, poorly fitted or top-dose-only effect, or a change in a side signal; inactive = no such curve, though single readings can be large or run the other way; the % refers to the signal ratio;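 note: cells stimulated with carbachol in lithium chloride buffer; plate controls were DMSO basal wells for no effect and reference inhibitor wells for full effect; higher means more IMPase inhibition seen as more IP1 and lower FRET ratio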
# Target sequence (P97697 whole entry, looked up): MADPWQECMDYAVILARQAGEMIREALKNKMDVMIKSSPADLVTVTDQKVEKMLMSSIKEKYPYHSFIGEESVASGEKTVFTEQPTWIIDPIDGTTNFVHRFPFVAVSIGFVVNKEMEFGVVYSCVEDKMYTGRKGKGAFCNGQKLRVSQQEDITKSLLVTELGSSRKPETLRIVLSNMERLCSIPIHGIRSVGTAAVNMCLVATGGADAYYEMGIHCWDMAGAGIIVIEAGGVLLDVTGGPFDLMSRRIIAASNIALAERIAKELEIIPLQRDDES
#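 Measured: the HTRF emission ratio (665/620 nm) plus the 620 nm donor channel, each fitted to the Hill equation to give AC50. Cells were CHO-M1 given compounds up to 46 uM and a 30 min carbachol stimulation at 37C.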
# HPGD block – inhibitors of human 15-hydroxyprostaglandin dehydrogenase (HPGD). 150,000 compounds, 4.3% hits. Potency, µM, without a hit: top-dose activity change, negative = inhibition, usual class: inhibitors. purified HPGD, NADH fluorescence kinetic, PGE2 substrate. P15428; note: potency is the fitted concentration of half-maximal effect
# Target sequence (P15428 whole entry, looked up): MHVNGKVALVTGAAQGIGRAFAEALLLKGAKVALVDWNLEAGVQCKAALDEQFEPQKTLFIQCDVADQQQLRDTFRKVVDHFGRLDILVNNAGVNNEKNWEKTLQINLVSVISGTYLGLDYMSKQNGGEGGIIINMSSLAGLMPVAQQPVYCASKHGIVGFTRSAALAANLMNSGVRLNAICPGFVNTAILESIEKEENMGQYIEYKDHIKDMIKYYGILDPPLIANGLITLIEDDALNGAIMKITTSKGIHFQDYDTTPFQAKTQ
#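 NADH formation kinetics: reaction with 30 uM PGE2 and 1 mM NAD+ (final), 20 nM enzyme, Tris-HCl pH 8 with Tween 20, after 15 min compound preincubation at room temperature. Fluorescence change, last versus first of five reads.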
# ALDH1A1 block – blocks purified human ALDH1A1 activity. P00352. Purified ALDH1A1, NADH fluorescence, propionaldehyde substrate. Potency, µM (titrated, usually from 75.3 µM), without a hit: top-dose activity, negative = inhibition, hits mostly inhibitors. 220,000 compounds, 7.3% hits. AID 1030;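 note: potency is the fitted concentration of half-maximal effect; plate controls were no enzyme wells and a reference inhibitor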
# * hit, by the source's call; ? = inconclusive; nt = no result given; [ ] = dose if it differs, or a comment. Unless noted, calls come from the whole dose curve; as a rule, active = well fitted inhibition curve with a large enough effect (not every such curve was filed as active); inconclusive = small, poorly fitted or top-dose-only effect, or another doubt; inactive = no such curve, though single readings can be large or run the other way. Unless noted, % is set by controls: 0 for no effect and ±100 for the full control effect.
SMILES,IMPase cell inh,HPGD block,ALDH1A1 block
COC(=O)C(CC(C)C)NC(=O)C(N)Cc1ccccc1 (stereo not drawn),0,-2%,10%
Cc1nc(NS(=O)(=O)c2ccccc2)sc1C(=O)NN,nt,nt,-7%
CN1CCCC(OC(=O)/C(C#N)=C/c2ccccc2)C1 (stereo not drawn),nt,nt,6%
c1ccc(CCNc2ccccc2)cc1,nt,nt,-13%
CCn1c(COc2ccc(C)cc2)nnc1SCC(=O)Nc1ccc(S(N)(=O)=O)cc1,1,-7%,22µM*
Cc1cc(C)n2c(SCC(=O)Nc3ccccc3)nnc2n1,-8,-20%,-1%
CCOC(=O)N1CCN(c2cc(NCCC(=O)O)c3c4c(onc24)-c2ccccc2C3=O)CC1,?,-26%,14µM*
CCCn1nc([N+](=O)[O-])c(C(C#N)c2nc3ccccc3o2)c(Cl)c1=O (stereo not drawn),-3,-15%,?
COc1ccc(Nc2c(-c3ccsc3)nc3nc(C)cc(C)n23)cc1,2,nt,nt
Cc1cc(O)c(C(C)(C)C)cc1Sc1cc(C(C)(C)C)c(O)cc1C,nt,-28%,?
O=C(/C=C/c1cc([N+](=O)[O-])ccc1OC(F)F)Nc1cccc2ccccc12,8,0%,?
CCC(C)c1ccc(NC(=S)Nc2ccc(OC)c(OC)c2)cc1 (stereo not drawn),3,1%,28µM*
COc1ccc2nc3c(nc2c1)C(=O)c1ccccc1-3,nt,-4%,3%
CO/N=C(/C(=O)NC1C(=O)N2C(C(=O)O)=C(COC(N)=O)CSC12)c1ccco1 (stereo not drawn),nt,-13%,1%
CCOC(=O)N/N=C(\C)c1ccc(-n2cnnn2)cc1,nt,nt,6%
COc1ccc(C(C)(C)C)cc1NC(=O)COC(=O)c1ncc(Cl)c(Cl)c1Cl,-13,-2%,2%
CN(C)C(=O)c1ccc(-c2nc(NCc3cccs3)c3ccccc3n2)cc1,nt,16µM*,1%
COc1cccc2sc(N(C)c3ccccc3)nc12,7,?,-10%
Cc1ccc(S(=O)(=O)Cn2nnnc2CN2CCCC3(CCCCC3)C2)cc1,7,-13%,16µM*
C/C=C/c1ccc(OCCCn2cncn2)c(OC)c1,-12,-11%,-7%
O=C(COc1ccccc1[N+](=O)[O-])c1ccccc1,nt,nt,2µM*
COc1ccc(S(=O)(=O)Nc2cccc(F)c2C)cc1C(=O)N1CCOCC1,nt,nt,13%
CCOC(=O)c1cc(-c2ccc(N)cc2)sc1N,9,-8%,28µM*
CC(Nc1ccccc1)C(=O)Nc1ccc(F)cc1 (stereo not drawn),-2,-9%,8%
CC12CN3CCN(CC(C3)/C1=N\NC(=O)Nc1cccc(Cl)c1)C2,nt,nt,-7%
SMILES,IMPase cell inh,HPGD block,ALDH1A1 block
O=C(CSc1ccc(-c2cccs2)nn1)N1CCCCCC1,-18,11µM*,-5%
COc1ccc2[nH]cc(C=O)c2c1,6,-27%,?
O=C(c1ccc(S(=O)(=O)N2CCCCC2)cc1)N1CCN(c2ccccc2)CC1,-10,-9%,9%
Cc1cccc(Cn2cnc3c(nnn3Cc3ccc(Cl)cc3)c2=O)c1,6,13µM*,18%
CC1CC[C@@]2(OC1)OC1CC3C4CC[C@@H]5CC(O)CC[C@@]5(C)C4CC[C@]3(C)C1C2C (stereo partly drawn),nt,-7%,9%
COc1ccc(-n2c(=O)c(-c3cccc(F)c3)nc3cncnc32)cc1,nt,nt,-4%
O=C(O)c1c2c(nc3ccccc13)/C(=C/c1ccc(O)cc1)CCC2,nt,nt,0%
C[C@@H]1CCCC(CC(=O)O)(CC(=O)O)C1,nt,-7%,2%[13.5 µM]
Cc1ccc(N(C(C)C(=O)N2CCOCC2)S(C)(=O)=O)cc1C (stereo not drawn),nt,nt,4%
COc1cccc(C(CC(=O)NCC2CCCO2)NS(=O)(=O)c2ccc(C)cc2)c1OC (stereo not drawn),4,-3%,10%
O=C(Nc1nccs1)C1(S(=O)(=O)c2ccc(Cl)cc2)CC1,2,nt,11µM*
Cc1ccc(N(CC(N)=O)C2SC(=O)NC2=O)cc1 (stereo not drawn),nt,-15%,?
Cn1cnnc1SCC(=O)N1N=C2/C(=C/c3ccco3)CCCC2C1c1ccco1 (stereo not drawn),-1,?,16µM*
OCC(O)C(O)C(O)C(O)CO (stereo not drawn),nt,-10%,14%
Cc1sc2nc(SCC(=O)N3CCCCC3)[nH]c(=O)c2c1C,10,16µM*,?
COc1ccc(NC(=O)CN2CCN(S(=O)(=O)c3ccc(C(C)C)cc3)CC2)cc1OC,-7,-7%,?
COc1ccc(CC(=O)Nc2ccc(S(=O)(=O)NCC3CCCO3)cc2)cc1 (stereo not drawn),18,22µM*,10µM*
C=CCC1Cc2c(cccc2[N+](=O)[O-])C(CC=C)N1 (stereo not drawn),nt,nt,16µM*
COc1ccc(/C=C2\CN(Cc3ccccc3)C/C(=C\c3ccc(OC)cc3)C2=O)cc1,nt,-14%,16µM*
Nc1nnnn1CC(=O)OCc1cccc(Br)c1,3,-10%,6%
CCCn1c(SCCc2ccccc2)nc2c1c(=O)[nH]c(=O)n2C,3,-26%,?
O=C(CO/N=C/c1ccccc1Cl)N1CCCc2ccccc21,11,nt,?
Cc1cc(C)c(C)c(/C=C(/C#N)C(N)=S)c1C,-1,-30%,?
COCc1cc(Sc2ccc(Cl)cc2)nc(-c2ccccc2)n1,7,-8%,6%
CC1=C(C(=O)OCc2ccccc2)C(/C=C/c2ccccc2)N2C(=O)CCSC2=N1 (stereo not drawn),nt,-10%,?
SMILES,IMPase cell inh,HPGD block,ALDH1A1 block
CCC(Sc1nc2ccsc2c(=O)n1-c1ccc(Cl)c(C)c1)C(=O)NCc1ccco1 (stereo not drawn),nt,-4%,-13%
NC(=O)c1ccc(-n2c(CCC(=O)O)ccc2-c2cccs2)cc1,nt,nt,3.2µM*
CC1CCCC(C)N1C(=O)CSc1nnc(-c2c[nH]c3ccccc23)o1 (stereo not drawn),-4,-23%,10µM*
Cc1oc(-c2ccccc2Cl)nc1CSCC(=O)NC1CCCC1,-3,-23%,14µM*
CC(Sc1nnnn1C)C(=O)NC1CCCc2ccccc21 (stereo not drawn),nt,nt,6%
CCOc1ccc(CC(=O)NNC(=S)NCCc2ccccc2)cc1,nt,nt,-2%
COc1ccc(CNC(=O)CCCCCn2c(SCC#N)nc3cc4c(cc3c2=O)OCO4)cc1,7,-12%,?
O=C(Nc1ccccc1)N1CCCC2(CCNCC2)C1,nt,-6%,15%
COc1cc(C2N(c3ccccn3)C(=O)C3CCCN32)cc(OC)c1OC (stereo not drawn),0,nt,22µM*
Cc1ccc(S(C)(=O)=O)cc1S(=O)(=O)Nc1ccccc1,nt,3%,2%
CCc1ccccc1NC(=O)CSc1nnc(COc2ccccc2Cl)o1,0,nt,nt
C[C@@H](C(=O)O)[C@H]1C[C@]1(C)[C@H](NC(=O)OCc1ccccc1)c1ccccc1,nt,-6%,7.1µM*
Cc1ccc(S(=O)(=O)NCCC(=O)Nc2nnc(C3CC3)s2)cc1C,-8,-9%,18µM*
Cc1ccc(-c2nn(-c3ccccc3)cc2C=C2C(=O)CC(C)(C)CC2=O)cc1,-1,-17%,4%

# Screening data deposited in PubChem by National Center for Advancing Translational Sciences (NCATS).
